This passage reports outcome and AC50 results from PubChem BioAssay (EPA / NIEHS).

Activity calls are given as the source filed them. How the source made its calls: active means hit-call score of the fitted dose curve at least 0.9, where 1 is the maximum; inactive means score below 0.9.

Assay [1] concerns the target Nuclear respiratory factor 1 (Homo sapiens) (UniProt Q16656). In words: ATG_NRF1_CIS: Attagene CIS-FACTORIAL HepG2 Assay for human Nuclear Respiratory Factor 1 (NRF1) Orphan Gene (AID 2282987). The settings on record: HepG2 NRF1 cis-element reporter, Attagene multiplex; actives raise or lower the signal. An outline of the steps:
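Using DMSO as baseline, gain- or loss-of-signal was fitted for reporter mRNA levels in HepG2 cells transiently transfected with cis-regulated reporter units. Samples were taken 24 h after dosing and read by RT-PCR with capillary electrophoresis.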

A short description of assay [2]: ATG_NFI_CIS: Attagene CIS-FACTORIAL HepG2 Assay for human Nuclear Factor I (NFI) (AID 2282989). The settings on record: HepG2 cis-regulatory reporter, NFI response element transcription; actives raise or lower the signal. The essentials:
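Reporter transcription driven by endogenous transcription factors in HepG2 cells; 24 h treatment. Quantitation by labelled RT-PCR fragments on capillary electrophoresis, gain- or loss-of-signal relative to DMSO.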

Assay [3] addresses Myc proto-oncogene protein (Homo sapiens) (UniProt P01106). Kind of assay: ATG_Myc_CIS: Attagene CIS-FACTORIAL HepG2 Assay for human Myelocytomatosis (Myc) Proto-Oncogene Transcription Factor (AID 2282990). The following applies: HepG2, Attagene cis-reporter transcription factor activity; actives raise or lower the signal. An outline of the steps:
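After 24 h chemical treatment of HepG2 cells carrying multiplexed cis-regulated reporter constructs, reporter transcripts quantified by RT-PCR and capillary electrophoresis of fluorescent fragments. Gain or loss fitted against DMSO baseline.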

Assay [4] in a line: ATG_NF_kB_CIS: Attagene CIS-FACTORIAL HepG2 Assay for human Nuclear Factor Kappa B (NF-kB) (AID 2282991). The settings on record: HepG2 Attagene cis-factorial NF-kB reporter mRNA; actives raise or lower the signal. The essentials:
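Endpoint from a 52-component multiplexed HepG2 reporter panel: cis-regulated transcription units transiently transfected, 24 h dosing, reporter mRNA quantified by RT-PCR and capillary electrophoresis, scored as increase or decrease against DMSO.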

The nature of assay [5]: ATG_NRF2_ARE_CIS: Attagene CIS-FACTORIAL HepG2 Assay for human Nuclear Factor Erythroid 2 Related Factor 2 (NFR2) response to Antioxidant Response Elements (ARE) (AID 2282992).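 On AC50: reporter mRNA level measured by RT-PCR and capillary electrophoresis fluorescence.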 The settings on record: HepG2 Attagene ARE/NRF2 reporter, transcription factor activity; actives raise or lower the signal. The essentials: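 HepG2 cells transiently transfected with multiplexed cis-regulated reporter transcription units measure endogenous transcription factor activity. Reporter mRNA at 24 h is quantified by RT-PCR, fluorescent labelling and capillary electrophoresis, with bidirectional fitting relative to DMSO.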

Assay [6] addresses Cellular tumor antigen p53 (Homo sapiens) (UniProt P04637). In words: ATG_p53_CIS: Attagene CIS-FACTORIAL HepG2 Assay for human p53 Transcription Factor (AID 2282994). The following applies: HepG2 p53 cis-element reporter, Attagene mRNA; actives raise or lower the signal. The essentials:
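HepG2 cells transiently transfected with multiplexed cis-regulated reporter transcription units read endogenous TF activity. After 24 h compound exposure, reporter mRNA was quantified by RT-PCR, fluorescent labelling, HpaI digestion and capillary electrophoresis; bidirectional fits versus DMSO baseline.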

Assay [7] in a line: BSK_3C_uPAR: BioMAP Diversity Plus: 3C Assay for Urokinase-type plasminogen activator receptor (uPAR) Biomarker Activity (AID 2282998). The following applies: BioMAP 3C HUVEC, uPAR biomarker ELISA; actives raise or lower the signal. An outline of the steps:
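Readout: ELISA for surface uPAR. System: human umbilical vein endothelial primary cells, 24 h after chemical exposure. Analysis: bidirectional fit, DMSO baseline.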
(In general: In an ELISA, binding on a coated surface is turned into a signal by an enzyme label.)

Assay [8] can be described thus: BSK_3C_VCAM1: BioMAP Diversity Plus: 3C Assay for Vascular cell adhesion molecule 1 (VCAM1) Biomarker Activity (AID 2282999). The following applies: BioMAP 3C HUVEC, VCAM1 ELISA, cytokine-stimulated; actives raise or lower the signal. An outline of the steps:
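Endothelial cells from human umbilical vein are treated with test chemical. At 24 h, VCAM-1 is measured by ELISA, and responses in either direction are fitted relative to DMSO.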

Assay [9] can be described thus: ATG_Oct_MLP_CIS: Attagene CIS-FACTORIAL HepG2 Assay for human Octamer-Binding Transcription Factor (Oct) (AID 2282993). The settings on record: HepG2 Attagene cis-factorial Oct reporter, mRNA; actives raise or lower the signal. An outline of the steps: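 Transfected HepG2 cells, 24 h treatment. Reporter mRNA quantified by RT-PCR–capillary electrophoresis; bidirectional fitting against DMSO.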

As a reminder, the AC50 is the midpoint of the concentration-response curve, whichever way the signal moves.

Chain of Cellular tumor antigen p53 (Homo sapiens) (P04637 whole entry, looked up): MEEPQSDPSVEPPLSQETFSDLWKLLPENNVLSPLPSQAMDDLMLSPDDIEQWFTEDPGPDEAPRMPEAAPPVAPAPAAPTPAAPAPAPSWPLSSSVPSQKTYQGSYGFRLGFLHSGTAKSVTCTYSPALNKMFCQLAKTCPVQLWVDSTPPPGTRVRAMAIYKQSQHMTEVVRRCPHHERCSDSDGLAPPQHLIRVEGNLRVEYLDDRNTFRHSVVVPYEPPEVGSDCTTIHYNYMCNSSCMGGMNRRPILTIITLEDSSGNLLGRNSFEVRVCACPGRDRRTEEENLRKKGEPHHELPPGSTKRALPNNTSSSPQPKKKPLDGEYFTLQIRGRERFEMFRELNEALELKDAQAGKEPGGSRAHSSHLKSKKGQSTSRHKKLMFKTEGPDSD
Chain of Nuclear respiratory factor 1 (Homo sapiens) (Q16656 whole entry, looked up): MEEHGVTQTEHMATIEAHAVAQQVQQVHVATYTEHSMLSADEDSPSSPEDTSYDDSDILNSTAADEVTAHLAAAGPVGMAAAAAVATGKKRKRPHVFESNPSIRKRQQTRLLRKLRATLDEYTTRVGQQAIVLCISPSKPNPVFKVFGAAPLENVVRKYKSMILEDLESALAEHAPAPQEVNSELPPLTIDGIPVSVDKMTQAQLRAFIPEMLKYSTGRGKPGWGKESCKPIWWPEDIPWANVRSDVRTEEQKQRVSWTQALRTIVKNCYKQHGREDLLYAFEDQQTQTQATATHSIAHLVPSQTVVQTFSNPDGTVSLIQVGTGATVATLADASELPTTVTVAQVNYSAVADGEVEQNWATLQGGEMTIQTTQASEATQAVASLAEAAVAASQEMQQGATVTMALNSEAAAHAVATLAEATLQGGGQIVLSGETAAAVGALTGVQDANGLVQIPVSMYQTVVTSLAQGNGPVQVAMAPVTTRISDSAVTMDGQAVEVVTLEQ
Chain of Myc proto-oncogene protein (Homo sapiens) (P01106 whole entry, looked up, the tested form may be a part): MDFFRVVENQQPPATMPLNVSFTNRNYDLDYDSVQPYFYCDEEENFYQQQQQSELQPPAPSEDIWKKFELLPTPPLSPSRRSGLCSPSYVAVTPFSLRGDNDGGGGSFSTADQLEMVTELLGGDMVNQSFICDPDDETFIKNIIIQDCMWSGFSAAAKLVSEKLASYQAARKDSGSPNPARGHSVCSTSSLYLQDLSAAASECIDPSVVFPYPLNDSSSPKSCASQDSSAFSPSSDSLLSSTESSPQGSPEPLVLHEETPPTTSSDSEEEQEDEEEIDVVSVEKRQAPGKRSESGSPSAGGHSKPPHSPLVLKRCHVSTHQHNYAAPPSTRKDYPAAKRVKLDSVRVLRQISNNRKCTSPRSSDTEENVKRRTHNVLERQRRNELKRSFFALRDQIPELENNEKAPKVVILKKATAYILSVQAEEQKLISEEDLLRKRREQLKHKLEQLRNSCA

As to `CC(=O)CCC=C(C)CCC=C(C)C`, the compound was classed as inactive in assay [1], in assay [2], in assay [3], in [4], in [6] and in assay [7]. Further, the half-maximal activity concentration (AC50) is 53 µM (active) in [5] and 30.9 µM (active) in assay [8].
Turning to `CCCC1CCOC(C)S1` (stereo not drawn), the outcome in assay [1], in assay [2], in assay [3], in [4] and in assay [9] was inactive.
As for `CCn1cc(C(=O)O)c(=O)c2ccc(C)nc21`, the outcome in [1], in assay [2], in assay [3], in assay [4], in assay [9] and in [7] was inactive. Also, the result in assay [8] was inactive.
On to `CC(=O)CCc1ccc(O)cc1`, for which the compound was classed as inactive in assay [1], in assay [2], in [3], in assay [4], in [9] and in assay [6].
As to `CCO[Si](CC)(OCC)OCC`, the call in [1], in assay [2], in assay [3], in assay [4], in assay [9] and in assay [6] was inactive.
For the compound `CC(C)C(=O)c1ccccc1`, the call in assay [1], in assay [2], in [3], in [4], in [9] and in [6] was inactive.
With `CCCCCCCCCCOC(=O)c1ccccc1C(=O)OCCCCCCCC`, the compound was called inactive in [1], in assay [2], in assay [3], in assay [4], in assay [5] and in assay [6].
Take `CC(=O)c1ccc(C)cc1`: the result in assay [1], in [2], in assay [3], in assay [4], in assay [9] and in [7] was inactive. Moreover, the result in [8] was inactive.
For the compound `CC(=O)Nc1cc(S(=O)(=O)O)cc2cc(S(=O)(=O)O)c(N=Nc3ccccc3)c(O)c12`, the compound was classed as inactive in assay [1], in [2], in [3], in [4], in [9] and in assay [6].
In the case of `CCOC(=O)C=Cc1ccccc1`, the result in assay [1], in assay [2], in assay [3], in assay [4], in [6] and in [7] was inactive. In assay [8], the outcome was inactive. The AC50 in assay [5] was 42.3 µM (active).
Turning to `CC(C)(C)C1CCC(O)CC1` (stereo not drawn), the result in [1], in assay [2], in [3], in [4], in [9] and in [6] was inactive.
Consider `O=C(O)c1ccccc1O`, for which the compound was classed as inactive in assay [1], in [2], in [3], in [5] and in assay [9].
Take `CC1=CC[C@@H](C(C)(C)O)CC1`: the compound was classed as inactive in assay [1], in assay [2], in [3], in assay [4] and in assay [6].
As to `CCCCCC(=O)O[C@]1(C(C)=O)CC[C@H]2[C@@H]3CCC4=CC(=O)CC[C@]4(C)[C@H]3CC[C@@]21C`, in assay [1], the half-maximal activity concentration (AC50) is 8.32 µM (active). Besides, the compound was called inactive in assay [2], in [3], in [4], in assay [9] and in assay [6].
For the compound `O=C(OCc1ccccc1)c1ccccc1O`, the call in [1], in [3] and in assay [4] was inactive. For the same compound, the figures for the AC50 in [2], in assay [5] and in assay [6] were 178 µM (active), 64.4 µM (active) and 145 µM (active), respectively.
With `[Na+]`, the compound was called inactive in assay [1], in assay [2], in [3], in assay [4], in [5] and in assay [6].
For the compound `CC12CCC(C1)C(C)(C)C2O` (stereo not drawn), the call in [1], in assay [2], in [3], in [4], in assay [5] and in assay [6] was inactive.
With `CC(C)COC(=O)c1ccccc1O`, the result in [1], in assay [2], in [3], in assay [4], in assay [9] and in assay [6] was inactive.
In the case of `C=C1CC/C=C(\C)CC[C@@H]2[C@@H]1CC2(C)C`, the compound was called inactive in [1], in [2], in assay [3], in [4] and in [6]. In addition, the AC50 in [7] is 33.9 µM (active); in [8], 30.1 µM (active).
As to `CCCCCCCCCCCCS`, the result in assay [1], in assay [2], in [3], in [4], in assay [9] and in assay [6] was inactive. The concentration at half-maximal activity (AC50) is 26.4 µM (active) in assay [7] and 20 µM (active) in assay [8].
Turning to `C=C(C)C(=O)OCCC(C)OC(=O)C(=C)C` (stereo not drawn), the result in assay [1], in [2], in [3], in [4], in assay [5] and in assay [6] was inactive.
With `CC(=O)Oc1c(C)c(C)c2c(c1C)CC[C@@](C)(CCC[C@H](C)CCC[C@H](C)CCCC(C)C)O2`, the result in assay [1], in assay [2], in [3], in assay [5], in assay [9] and in assay [6] was inactive.
